Laboratory results taken from PubChem BioAssay (NCI).
Compounds without any hit were thinned out: in the full panel of roughly 79,000, 15% have a hit. Values without a mark were called inactive. Activity calls are given as the source filed them. No stated cut-off is given here; in the data, active means growth inhibition above about 70%; inactive means the rest.

Assay: NCI Yeast Anticancer Drug Screen. Data for the rad18 strain (AID 177)
Conditions: S. cerevisiae rad18 mutant growth inhibition, hits give high values
Experimental: Growth inhibition of yeast strains with defined genetic alterations is measured as a screen for potential anti-cancer activity. Selected strains with alterations in DNA damage repair or cell cycle control were exposed to compounds and growth inhibition was measured relative to vehicle treated controls. The strain used in this assay is rad18

Compound	growth inhibition (at 1.2 µM)	growth inhibition (at 3.7 µM)	growth inhibition (at 11.0 µM)	growth inhibition (at 33.0 µM)	growth inhibition (at 100.0 µM)
O=C(O)/C=C\C(=O)NNc1ccc(Br)cc1	-2%	95% (active)	98% (active)	98% (active)	98% (active)
O=C1C=CC(=O)N1c1ccc(Br)cc1Cl	85% (active)	99% (active)	99% (active)	93% (active)	99% (active)
Cc1ccc(C(C)C)c(C(=C2C=CC(=[N+](C)C)C=C2)c2c(C(C)C)ccc(C)c2O)c1O	-2%	25%	98% (active)	95% (active)	80% (active)
COc1ccc(/C=C2\S/C(=N/Nc3nc(-c4ccccc4)cs3)NC2=O)cc1OC	35%	83% (active)	97% (active)	96% (active)	90% (active)
COc1ccc(C(=O)NCCN(C)C)c2nc3ccccc3cc12	19%	17%	11%	-5%	66%
Nc1cccc2cc(Cl)cnc12	13%	27%	61%	82% (active)	90% (active)
CNC(=O)OCc1c(COC(=O)NC)c(C)n(-c2ccc(Cl)c(Cl)c2)c1C	-32%	-33%	1%	97% (active)	98% (active)
Cc1[nH]nc(C(F)(F)F)c1N=NN(C)C	10%	47%	79% (active)	99% (active)	99% (active)
